Test [1] is described as follows: CCTE_Shafer_MEA_acute_burst_percentage_mean: CCTE's Neural Acute Assay for Percentage of Spikes in a Burst, Shafer Lab (AID 2284017).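 On AC50: curve fitted for loss of signal so potency reflects decreased burst percentage.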 A digest of the protocol:
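Primary rat cortical neurons on 16-electrode MEA wells; 40 min baseline recorded at DIV 13 or 15, then 40 min after compound (0.03-40 uM) at 37 C. Well-mean fraction of spikes in single-electrode bursts; percent change from baseline, DMSO as negative control.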

The nature of test [2]: CCTE_Shafer_MEA_acute_burst_percentage_std: CCTE's Neural Acute Assay for Standard Deviation of Burst Percentage, Shafer Lab (AID 2284018).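 Further: fitted in the negative direction so actives lower burst percentage SD.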 A digest of the protocol: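 Rat primary cortical neurons on 48-well MEAs, DIV 13 or 15, 37 C. 40-min baseline then 40-min recording with compound (0.03-40 uM); well-level SD of per-electrode burst spike percentage, expressed as percent change from baseline.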

A short description of test [3]: CCTE_Shafer_MEA_acute_per_network_burst_spike_number_std: CCTE's Neural Acute Assay for Standard Deviation of Number of Spikes in a Network Burst, Shafer Lab (AID 2284020).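 Further: fitted for decrease in spike-number SD versus DMSO so actives lower it.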 In a few lines: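 Rat cortical cultures, DIV 13/15, 37 C; 20-min stabilisation, 40-min baseline, compound 0.03-40 uM, 40-min re-record. Spikes detected at 8x rms noise (300-5000 Hz band-pass). Readout: % change from baseline in per-burst spike-number SD.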

Test [4] is described as follows: CCTE_Shafer_MEA_acute_per_network_burst_electrodes_number_mean: CCTE's Neural Acute Assay for Mean Number of Electrodes in a Network Burst, Shafer Lab (AID 2284021).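 Further: curves fitted for decreases only so hits reduce electrodes per burst.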 In a few lines: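 Percent change from baseline in average electrode count per network burst, rat cortical cultures on 48-well MEAs; 40-min recordings each side of exposure, DIV 13 or 15; threshold 8x rms noise; DMSO as negative control.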

The nature of test [5]: CCTE_Shafer_MEA_acute_network_burst_percentage: CCTE's Neural Acute Assay for Percentage of Network Bursts, Shafer Lab (AID 2284022).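 Further: curves fitted for loss so actives lower network burst percentage.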 A digest of the protocol:
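On DIV 13 or 15, at least three wells of rat cortical neurons per compound are dosed at 0.03-40 uM. Spontaneous firing is detected at 8x rms noise for 40 min before and after dosing at 37 C. The percent change in network-burst spike share is reported.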

Test [6] in a line: CCTE_Shafer_MEA_acute_cross_correlation_area: CCTE's Neural Acute Assay for Area of Cross Correlation, Shafer Lab (AID 2284024).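 Further: area under pooled inter-electrode spike cross-correlation near zero lag as percent change from own baseline; curves fitted for loss of cross-correlation area so actives lower synchrony.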 In a few lines: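 Extracellular recordings from cultured rat cortical neurons measure network synchrony as cross-correlation area; each well's post-compound value (0.03-40 uM, 40 min) is compared with its own 40 min baseline to give percent change.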

Test [7] can be described thus: CCTE_Shafer_MEA_acute_cross_correlation_HWHM: CCTE's Neural Acute Assay for Cross Correlation at Half Width at Half Maximum, Shafer Lab (AID 2284026).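 Further: percent change per well from pre-dose baseline in spike cross-correlogram half width; hits are a decrease in cross-correlogram half width relative to DMSO.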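 On outcome: spontaneous network firing of rat primary cortical neurons on multiwell microelectrode arrays.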 In a few lines:
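Percent change in cross-correlogram half width at half maximum, narrower meaning more synchrony, was derived per well from paired 40-min recordings before and during exposure to 0.03-40 uM compound in rat cortical cultures at 37 C.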

Test [8] can be described thus: CCTE_Shafer_MEA_acute_synchrony_index: CCTE's Neural Acute Assay for Synchrony, Shafer Lab (AID 2284027).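 Further: network synchrony index of spontaneous spiking in primary rat cortical neurons on MEAs; fitted for loss of signal so actives lower synchrony relative to DMSO.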 A digest of the protocol:
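Rat cortical cultures, DIV 13/15; spikes detected at 8x rms noise, 300-5000 Hz band-pass. Compound 0.03-40 uM, ≥3 wells; 40-min pre- and post-exposure recordings, 37 C. Readout: % change in synchrony index; loss-of-signal fit vs DMSO.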

Test [9] can be described thus: CCTE_Deisenroth_AIME_384WELL_CTox_Inactive: Cytotoxicity Assessment (CTOX) in CCTE's 384-well Estrogen Receptor Transactivation Assay without AIME metabolic competence (metabolism negative), Deisenroth Lab (AID 2284039; active means hit-call score of the fitted dose curve at least 0.9, where 1 is the maximum;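 further: cell viability via live-cell protease substrate cleaved to fluorescent probe; cells exposed 24 h to medium preincubated 2 h with alginate-water beads without S9; loss of fluorescence signal means loss of viability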). In a few lines:
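VM7Luc4E2 human breast cells received conditioned medium from a 2 h incubation of chemical with alginate-water microspheres (no S9), then were exposed 24 h. Viability was read as protease-substrate cleavage to a fluorescent probe; loss of signal was fitted bidirectionally over 0.002–200 uM.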

Test [10] deals with Estrogen receptor (Homo sapiens) (UniProt P03372). The test can be described thus: CCTE_Deisenroth_AIME_384WELL_LUC_Active: CCTE's 384-well Estrogen Receptor Transactivation Assay with AIME metabolic competence (ERTA luciferase; metabolism positive), Deisenroth Lab (AID 2284030; active means hit-call score of the fitted dose curve at least 0.9, where 1 is the maximum). In a few lines: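 Estrogenic luciferase signal in VM7Luc4E2 cells is measured at 24 hour, after chemicals have been preconditioned 2 hours with PB/BNF-induced rat hepatic S9 in alginate. Gain of signal is fitted relative to 17beta-estradiol, across 0.002 - 200 uM.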
Chain of Estrogen receptor (Homo sapiens) (P03372 whole entry, looked up): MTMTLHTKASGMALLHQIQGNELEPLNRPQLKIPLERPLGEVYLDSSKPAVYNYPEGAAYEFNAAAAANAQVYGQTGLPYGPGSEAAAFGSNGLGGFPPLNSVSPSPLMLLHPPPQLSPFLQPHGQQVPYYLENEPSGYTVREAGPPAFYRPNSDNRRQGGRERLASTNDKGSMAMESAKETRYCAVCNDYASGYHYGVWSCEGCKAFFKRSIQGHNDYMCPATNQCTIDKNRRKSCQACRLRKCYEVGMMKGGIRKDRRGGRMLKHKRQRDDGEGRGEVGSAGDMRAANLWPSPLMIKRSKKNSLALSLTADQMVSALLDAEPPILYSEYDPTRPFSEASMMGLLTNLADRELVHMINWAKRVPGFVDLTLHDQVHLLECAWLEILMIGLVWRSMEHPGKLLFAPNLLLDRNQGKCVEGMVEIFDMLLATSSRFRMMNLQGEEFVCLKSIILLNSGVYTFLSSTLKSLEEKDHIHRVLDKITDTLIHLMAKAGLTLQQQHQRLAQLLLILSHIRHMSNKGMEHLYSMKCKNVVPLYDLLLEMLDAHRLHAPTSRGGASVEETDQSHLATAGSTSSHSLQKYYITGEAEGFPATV

Test [11] has the same target. The test can be described thus: CCTE_Deisenroth_AIME_384WELL_LUC_Inactive: CCTE's 384-well Estrogen Receptor Transactivation Assay without AIME metabolic competence (ERTA luciferase; metabolism negative), Deisenroth Lab (AID 2284038; active means hit-call score of the fitted dose curve at least 0.9, where 1 is the maximum;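 further: hits raise estrogen receptor luciferase signal so potencies reflect agonists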). A digest of the protocol: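 Metabolism-negative mode: AIME lids stamped in alginate-water, no hepatic S9. 2 h chemical incubation → medium onto VM7Luc4E2 ERTA, 24 h. Readout luciferase luminescence; gain-of-signal fit vs 17beta-estradiol. Conc. 0.002 - 200 uM.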

For test [12] the target is unchanged. The test can be described thus: CCTE_Deisenroth_AIME_384WELL_LUC_Shift: CCTE's 384-well Estrogen Receptor Transactivation Assay with AIME metabolic competence data shift (ERTA luciferase; difference in metabolism positive and negative), Deisenroth Lab (AID 2284041).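 Further: shift is response with S9 minus without S9 so positive means metabolism raised ER signal.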 A digest of the protocol: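 Chemicals (0.002–200 uM, 10 points) pre-incubated 2 h with alginate-encapsulated induced male Sprague Dawley rat liver S9 or S9-free, then medium applied 24 h to VM7Luc4E2 cells; luciferase. Endpoint is per-concentration difference, S9-positive minus negative.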

The nature of test [13]: CCTE_Shafer_MEA_dev_firing_rate_mean: CCTE's Neural Network Formation Assay for Mean Firing Rate, Shafer Lab (AID 2284031). In a few lines: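 Read-out: spike count/recording length, averaged over active electrodes, then AUC across days 5, 7, 9, 12. Rat cortical cultures on MEA; continuous 12-day exposure, media and treatment renewed DIV 5, 9; DMSO baseline.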
A short description of test [14]: CCTE_Shafer_MEA_dev_per_burst_spike_percent: CCTE's Neural Network Formation Assay for Percent of Spikes in a Burst, Shafer Lab (AID 2284032). In a few lines: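 Value is trapezoidal AUC over recordings on days 5, 7, 9 and 12 of the well-mean fraction of spikes falling in single-electrode bursts; rat cortical cultures exposed continuously from plating, treatment renewed DIV 5 and 9, fitted downward against DMSO.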

Test [15] is described as follows: CCTE_Shafer_MEA_dev_active_electrodes_number: CCTE's Neural Network Formation Assay for Number of Active Electrodes, Shafer Lab (AID 2284040; active means hit-call score of the fitted dose curve at least 0.9, where 1 is the maximum). A digest of the protocol: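 Developing rat cortical networks on MEAs, exposed DIV 0–12. Value is the AUC of active-electrode counts (≥5 spikes/min) from days 5, 7, 9, 12, relative to DMSO.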
Test [16] can be described thus: CCTE_Shafer_MEA_dev_burst_rate: CCTE's Neural Network Formation Assay for Burst Rate, Shafer Lab (AID 2284042). In a few lines: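 Rat primary cortical cultures on PEI/laminin MEA; compound from plating, re-dosed at DIV 5, 9 media change. Single-electrode bursts/recording length, well mean of active electrodes; AUC over DIV 5–12 recordings; loss-of-signal vs DMSO.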

The nature of test [17]: CCTE_Shafer_MEA_dev_bursting_electrodes_number: CCTE's Neural Network Formation Assay for Number of Bursting Electrodes, Shafer Lab (AID 2284043; active means hit-call score of the fitted dose curve at least 0.9, where 1 is the maximum). A digest of the protocol:
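Rat cortical primary neurons, 48-well MEA, 16 electrodes/well; dosing DIV 0–12, re-dosed with full media change DIV 5, 9. Recordings DIV 5/7/9/12, AxIS adaptive spike detector; bursting electrode = ≥1 burst/2 min. AUC across days; loss of signal vs DMSO.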

Test [18] is described as follows: CCTE_Shafer_MEA_dev_per_burst_interspike_interval: CCTE's Neural Network Formation Assay for Burst Interspike Interval, Shafer Lab (AID 2284044). In a few lines: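 Spontaneous activity of maturing rat cortical networks is recorded on DIV 5, 7, 9 and 12 under chronic compound exposure beginning at plating. Endpoint: burst interspike interval well-mean, collapsed into trapezoidal AUC and fitted in the negative direction relative to DMSO.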

A short description of test [19]: CCTE_Shafer_MEA_dev_burst_duration_mean: CCTE's Neural Network Formation Assay for Mean Burst Duration, Shafer Lab (AID 2284045). A digest of the protocol:
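Rat cortical cultures, 1.5 x 10^5 cells/well with laminin drop; continuous dosing days 0–12, media plus treatment refreshed DIV 5, 9. AxIS adaptive spike detection; mean single-electrode burst duration, AUC over four recordings, negative direction vs DMSO.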

Test [20] in a line: CCTE_Shafer_MEA_dev_interburst_interval_mean: CCTE's Neural Network Formation Assay for Mean Interburst Interval, Shafer Lab (AID 2284046).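 Further: well-mean interburst interval of bursting electrodes as AUC over four recording days; curve fitted for decrease in interburst interval relative to DMSO.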 In a few lines:
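Rat cortical neurons, 1.5 x 10^5 cells/well, 48-well MEA; compound from day 0 through DIV 12, media and treatment renewed DIV 5/9. Recordings DIV 5, 7, 9, 12; well-mean interburst interval → trapezoidal AUC, loss direction vs DMSO.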

Structures are written as SMILES. Inconclusive results are not listed. Activity calls are given as the source filed them. How the source made its calls, unless noted: active means hit-call score of the fitted dose curve at least 0.9, where 1 is the maximum; inactive means score below 0.9.

As to `Nc1cc([N+](=O)[O-])ccc1O`, the AC50 in test [1] is 23.7 µM (active); in [3] it was 226 nM (active); in test [5], 15 µM (active); in test [7], 24.4 µM (active); in test [8] it was 22.6 µM (active). Moreover, the molecule was classed as inactive in test [2], in test [4] and in test [6].

Turning to `CCCC1CCC(=O)O1` (configuration not stated), the call in test [9] was inactive.

As for `O=C1C(c2[nH]c3ccc(S(=O)(=O)O)cc3c2O)=Nc2ccc(S(=O)(=O)O)cc21`, in test [9], the call was inactive.

`CCC(=O)OCc1ccccc1`: the outcome in test [1], in test [2], in test [3], in [4], in test [5] and in [7] was inactive. Besides, the result in [8] was inactive. Moreover, the AC50 in test [6] was 9.43 nM (active).

As for `CC1(C)C(=O)N(Br)C(=O)N1Cl`, the result in test [9] was inactive.

For `O=C[C@@H](O)[C@H](O)[C@H](O)CO`, in [9], the molecule was called inactive.

As for `C=C[Si](OCC)(OCC)OCC`, the molecule was called inactive in test [1], in [2], in [3], in test [4], in test [5] and in test [6]. Besides, the molecule was classed as inactive in test [7] and in [8].

On to `Cc1cc(C2(c3cc(C)c(O)cc3C)OS(=O)(=O)c3ccccc32)c(C)cc1O`, for which the molecule was called inactive in test [1], in test [2], in test [3], in test [4], in [5] and in test [6]. The call in [7] and in test [8] was inactive.

On to `OC1OC[C@@H](O)[C@H](O)[C@H]1O` (some centres not stated), for which the outcome in test [1], in [3], in [4], in test [5], in test [6] and in test [7] was inactive. In addition, the call in [8] was inactive. For the same molecule, the AC50 in [2] was 1.21 µM (active).

With `CC1(C)[C@@H]2CC[C@@]1(C)[C@H](O)C2`, the outcome in [9] was inactive.

Take `CCCCCCCCCCCCCC(=O)O`: the molecule was classed as inactive in test [10], in [11], in [9] and in test [12].

Regarding `CN(C)C(=N)N=C(N)N`, the result in [1], in [2], in test [3], in test [4], in [5] and in test [6] was inactive. Also, the outcome in [7], in test [8], in test [13], in test [14], in [15] and in [16] was inactive. Moreover, the outcome in test [17], in test [18], in test [19] and in test [20] was inactive.

As for `CC(C)(COC(=O)c1ccccc1)COC(=O)c1ccccc1`, the call in test [1], in test [2], in test [3], in [4], in [5] and in test [6] was inactive. For the same molecule, the call in [7] and in test [8] was inactive.

Take `CC(=O)OCCC(C)CC(C)(C)C` (configuration not stated): the molecule was called inactive in test [1], in [2], in [3], in test [4], in [5] and in test [6]. In addition, the molecule was classed as inactive in test [7] and in test [8].

With `C=CCOC(=O)CCC1CCCCC1`, the call in test [1], in test [2], in test [3], in [4], in [5] and in [6] was inactive. Further, the molecule was called inactive in [7] and in test [8].

On to `CC[Si](OC(C)=O)(OC(C)=O)OC(C)=O`, for which the outcome in [1], in [2], in test [3], in [4], in test [5] and in [6] was inactive. Besides, the call in test [7] and in [8] was inactive.

Broadly, the AC50 is the midpoint of the concentration-response curve, whichever way the signal moves.

(Values after PubChem BioAssay (EPA / NIEHS).)
